# Results filed as inconclusive are left out. Entries that show only a call come without a potency. The source made the active and inactive calls. Unless noted, calls come from the whole dose curve.
# Experiments:
# [1] = qHTS for Inhibitors of the Functional Ribonucleoprotein Complex (vRNP) of Lassa (LASV) Arenavirus: LASV Primary Screen - GLuc reporter signal (AID 1347082; calls by dose curve; tested in HEK293 reporter line; note: nearly all actives have a fitted effect of over 60% in size)
# [2] = qHTS for Inhibitors of the Functional Ribonucleoprotein Complex (vRNP) of Lassa (LASV) Arenavirus: Viability assay - alamar blue signal for LASV Primary Screen (AID 1347083; calls by dose curve; tested in HEK293 reporter line; note: nearly all actives have a fitted effect of over 80% in size)
# [3] = qHTS for Inhibitors of the Functional Ribonucleoprotein Complex (vRNP) of Lymphocytic Choriomeningitis Arenaviruses (LCMV): Viability assay - alamar blue signal for LCMV Primary Screen (AID 1347085; calls by dose curve; tested in HEK293 reporter line; note: nearly all actives have a fitted effect of over 80% in size)
# [4] = target: Nucleoprotein (Lymphocytic choriomeningitis virus (strain Armstrong)) (UniProt P09992); experiment: qHTS for Inhibitors of the Functional Ribonucleoprotein Complex (vRNP) of Lymphocytic Choriomeningitis Arenaviruses (LCMV): LCMV Primary Screen - GLuc reporter signal (AID 1347086); note: nearly all actives have a fitted effect of over 70% in size
# [5] = Primary qHTS for inhibitors of SARS-S pseudo-typed particle cell entry (AID 1479145); note: nearly all actives have a fitted effect of over 45% in size; note: potency is the fitted concentration of half-maximal effect
# [6] = Primary qHTS for Huh7 cytotoxicity: counterscreen for inhibitors of MERS-S pseudotyped particle cell entry (AID 1479147); conditions: outcome: dose series up to 57.1 µM unless noted
# [7] = Primary qHTS for inhibitors of MERS-S pseudo-typed particle cell entry (AID 1479149); note: nearly all actives have a fitted effect of over 60% in size; note: potency is the fitted concentration of half-maximal effect
# [8] = Primary qHTS for Vero E6 cytotoxicity: counterscreen for inhibitors of SARS-S pseudo-typed particle cell entry (AID 1479150); conditions: outcome: dose series up to 57.1 µM unless noted
# [9] = Cytotoxicity counterscreen for inhibitors of SARS-CoV-2 cell entry (AID 1645845); note: nearly all actives have a fitted effect of over 50% in size
# Procedure, shortened: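 48 h compound treatment (after 1 h preincubation), HEK293-ACE2 cells, 37 C/5% CO2; ATP luminescence endpoint; normalized to cell wells and media blanks.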
# [10] = Primary qHTS to identify inhibitors of SARS-CoV-2 cell entry (AID 1645846); conditions: activity change, negative = inhibition: at 57.1 µM (top of the series) unless noted; note: nearly all actives have a fitted effect of over 45% in size
# Procedure, shortened: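 Entry measured by luciferase signal 48 h after adding SARS-CoV-2-S pseudotyped MLV particles to HEK293-ACE2 cells preincubated 1 h with compounds. Normalisation: bald particles and spike particles.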
# [11] = Inducers of the Endoplasmic Reticulum Stress Response (ERSR) in human glioma: Validation (AID 504836; active = well fitted curve in the direction sought with a large enough effect; an effect the other way counts as inactive or inconclusive)
# Procedure, shortened: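 ERSR induction read as luciferase luminescence (Bright-Glo, 10 min at room temperature) in stably transfected human U87-MG glioma cells exposed to compounds for 16 h, using GRP78 as sensor.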
# [12] = target: Nuclear receptor subfamily 1 group I member 3 (Homo sapiens) (UniProt Q14994); experiment: Primary qHTS for antagonist of constitutive androstane receptor (CAR) against the NCATS DSHEA and TCM libraries (AID 1794836; active = well fitted curve in the direction sought with a large enough effect; an effect the other way counts as inactive or inconclusive;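 note: HepG2 cells stably expressing hCAR with CYP2B6 luciferase reporter stimulated by CITCO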)
# Procedure, shortened: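 Antagonist mode: CAR reporter luminescence (ONE-Glo) in HepG2-CYP2B6-hCAR cells stimulated with 48 uM CITCO (final) over 24 h at 37 C, compounds titrated; viability read first by CellTiter-Fluor fluorescence.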
# [13] = target: Alpha-galactosidase (Coffea arabica) (UniProt Q42656); experiment: Counterscreen for Glucocerebrosidase Inhibitors: qHTS Assay for Coffee Bean alpha-Galactosidase at pH 5.9 (AID 998; active = well fitted curve in the direction sought with a large enough effect; an effect the other way counts as inactive or inconclusive)
# Procedure, shortened: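 Compounds were titrated from 0.7 nM to 77 uM against green coffee bean alpha-galactosidase (2 nM) using 80 uM fluorogenic 4-methylumbelliferyl substrate. After 20 min at room temperature, reactions were stopped at pH 10 and read by fluorescence.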
# [14] = target: Cytochrome P450 3A4 (Homo sapiens) (UniProt P08684); experiment: qHTS Assay for Activators of Cytochrome P450 3A4 (AID 885; active = well fitted curve in the direction sought with a large enough effect; an effect the other way counts as inactive or inconclusive; note: nearly all actives have a fitted effect of over 65% in size)
# Procedure, shortened: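 Quantitative HTS format: compounds preincubated with 20nM human CYP3A4 and Luciferin-PPXE substrate at KM, reaction started by NADPH regeneration, stopped after 60 min, luciferase luminescence read 20 min later.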
# [15] = S16 Schwann cell PMP22 intronic element beta-lactamase assay (AID 624044); note: potency is the fitted concentration of half-maximal effect; nearly all actives have a fitted effect of over 15% in size
# Procedure, shortened: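 Rat S16 Schwann cells with beta-Lac driven by a PMP22 intronic element, compound-treated 24 h at 37 °C. LiveBLAzer FRET B/G read: 460 nm normalized to potassium clavulanate vs DMSO; 535 nm FRET as viability; concentration-effect curves classified.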
# [16] = qHTS profiling of the MIPE4 collection as inhibitors of Plasmodium falciparum (3D7) proliferation (AID 743344; call rule not given here); conditions: P. falciparum 3D7 in erythrocytes, SYBR Green DNA fluorescence, 72 h; at 28.5 µM (top of the series) unless noted
# Procedure, shortened: (§1)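 Erythrocytes infected with P. falciparum (0.3% parasitemia, 2.5% hematocrit) incubated with compounds 72 h at 37 C, 5% CO2. Lysis with saponin/Triton buffer containing SYBR Green I, overnight at room temperature in the dark; DNA fluorescence (485/535 nm) normalised to 0.29 uM artemisinin and DMSO.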
# [17] = qHTS profiling of the MIPE4 collection as inhibitors of Plasmodium falciparum (DD2) proliferation (AID 743345; call rule not given here); conditions: P. falciparum Dd2 in erythrocytes, SYBR Green DNA, 72 h; at 28.5 µM (top of the series) unless noted
# Procedure, shortened: as §1
# [18] = qHTS profiling of the MIPE4 collection as inhibitors of Plasmodium falciparum (DD2) proliferation (Rep 2) (AID 743346; call rule not given here); conditions: P. falciparum Dd2 in erythrocytes, SYBR Green DNA, 72 h; at 28.5 µM (top of the series) unless noted
# Procedure, shortened: as §1
# [19] = qHTS profiling of the MIPE4 collection as inhibitors of Plasmodium falciparum (HB3) proliferation (AID 743347; call rule not given here); conditions: P. falciparum HB3 in erythrocytes, SYBR Green DNA, 72 h; at 28.5 µM (top of the series) unless noted
# Procedure, shortened: as §1
# [20] = VSVG counterscreen qHTS to identify inhibitors of SARS-CoV-2 cell entry (AID 1645847); note: potency is the fitted concentration of half-maximal effect; nearly all actives have a fitted effect of over 65% in size
# Procedure, shortened: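 Luminescence read after 48 h infection at 37 C with VSV-G-pseudotyped MLV particles, following 1 h compound exposure of Expi293F cells stably expressing human ACE2; scaled between bald particle and VSV-G particle wells.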
# [21] = target: Alpha-galactosidase (Coffea arabica) (UniProt Q42656); experiment: Counterscreen for Glucocerebrosidase Inhibitors: qHTS Assay for Coffee Bean alpha-Galactosidase at pH 4.5 (AID 957; active = well fitted curve in the direction sought with a large enough effect; an effect the other way counts as inactive or inconclusive)
# Procedure, shortened: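 Coffee bean alpha-galactosidase 2 nM, substrate 4-MU-alpha-Gal 80 uM, pH 4.5 citrate/Tween-20, 20 min RT. Cpd titration 0.7 nM–77 uM. Stop pH 10, fluorescence 365/440 nm; Hill-equation AC50.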
# [22] = Validation screen for inhibitors of Lassa infection (AID 463096)
# Nucleoprotein (Lymphocytic choriomeningitis virus (strain Armstrong)), sequence (P09992 whole entry, looked up): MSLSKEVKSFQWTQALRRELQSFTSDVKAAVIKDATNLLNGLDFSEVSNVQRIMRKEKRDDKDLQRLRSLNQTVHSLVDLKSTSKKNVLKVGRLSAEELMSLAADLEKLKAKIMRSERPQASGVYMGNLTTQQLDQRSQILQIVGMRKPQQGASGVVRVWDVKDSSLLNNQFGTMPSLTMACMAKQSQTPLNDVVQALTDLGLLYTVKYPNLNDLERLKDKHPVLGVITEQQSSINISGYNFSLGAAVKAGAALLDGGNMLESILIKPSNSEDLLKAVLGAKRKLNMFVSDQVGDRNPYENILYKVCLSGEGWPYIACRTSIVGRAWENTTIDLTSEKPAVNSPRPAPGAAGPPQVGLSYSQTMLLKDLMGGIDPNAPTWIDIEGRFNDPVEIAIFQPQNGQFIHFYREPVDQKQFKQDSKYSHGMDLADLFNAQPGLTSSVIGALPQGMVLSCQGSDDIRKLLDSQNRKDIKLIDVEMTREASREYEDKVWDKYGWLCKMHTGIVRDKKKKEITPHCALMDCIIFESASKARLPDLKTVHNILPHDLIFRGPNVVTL
# Alpha-galactosidase (Coffea arabica), sequence (Q42656 whole entry, looked up): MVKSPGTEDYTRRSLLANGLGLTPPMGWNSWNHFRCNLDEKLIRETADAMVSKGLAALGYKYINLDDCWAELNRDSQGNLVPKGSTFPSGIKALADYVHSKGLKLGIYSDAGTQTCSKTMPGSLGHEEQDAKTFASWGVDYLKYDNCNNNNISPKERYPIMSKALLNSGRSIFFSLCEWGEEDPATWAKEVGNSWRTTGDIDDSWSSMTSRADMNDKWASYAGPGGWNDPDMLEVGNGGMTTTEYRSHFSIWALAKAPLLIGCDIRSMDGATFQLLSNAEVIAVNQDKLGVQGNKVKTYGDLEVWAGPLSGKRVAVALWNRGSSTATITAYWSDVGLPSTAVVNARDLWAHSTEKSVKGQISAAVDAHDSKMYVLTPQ
# Nuclear receptor subfamily 1 group I member 3 (Homo sapiens), sequence (Q14994 whole entry, looked up): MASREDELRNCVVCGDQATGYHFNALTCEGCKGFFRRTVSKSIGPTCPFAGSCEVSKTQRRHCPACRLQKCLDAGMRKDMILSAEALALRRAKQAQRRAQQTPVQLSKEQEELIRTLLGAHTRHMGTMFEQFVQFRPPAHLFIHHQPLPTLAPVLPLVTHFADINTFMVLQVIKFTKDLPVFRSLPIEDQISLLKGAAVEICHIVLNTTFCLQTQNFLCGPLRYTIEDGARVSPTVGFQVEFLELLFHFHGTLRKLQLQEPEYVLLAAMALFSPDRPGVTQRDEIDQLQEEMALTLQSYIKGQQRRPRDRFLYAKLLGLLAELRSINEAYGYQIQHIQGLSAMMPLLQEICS
# Cytochrome P450 3A4 (Homo sapiens), sequence (P08684 whole entry, looked up): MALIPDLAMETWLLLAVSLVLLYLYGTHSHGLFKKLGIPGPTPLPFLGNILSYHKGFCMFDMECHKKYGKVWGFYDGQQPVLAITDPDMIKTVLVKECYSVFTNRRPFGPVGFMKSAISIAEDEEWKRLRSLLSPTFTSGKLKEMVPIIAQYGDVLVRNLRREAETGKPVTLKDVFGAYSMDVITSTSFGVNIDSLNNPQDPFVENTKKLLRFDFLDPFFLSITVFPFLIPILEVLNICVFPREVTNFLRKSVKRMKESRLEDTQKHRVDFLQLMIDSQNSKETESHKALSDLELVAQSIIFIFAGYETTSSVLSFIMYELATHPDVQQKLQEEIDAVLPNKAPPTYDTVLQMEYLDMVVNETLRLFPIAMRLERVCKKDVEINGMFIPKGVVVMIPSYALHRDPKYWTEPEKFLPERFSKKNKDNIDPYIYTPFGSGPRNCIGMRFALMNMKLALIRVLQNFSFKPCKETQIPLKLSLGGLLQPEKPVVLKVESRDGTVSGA
smiles,measurement,setting,value
C[C@]12CCC(=O)C[C@@H]1CC[C@@H]1[C@@H]2CC[C@]2(C)C=CC[C@@H]12,Potency,[1],inactive
same,Potency,[2],inactive
same,Potency,[3],inactive
same,Potency,[4],inactive
same,Potency,[5],inactive
same,outcome,[6],inactive
same,Potency,[7],inactive
same,outcome,[8],inactive
same,Potency,[9],inactive
same,"activity change, negative = inhibition",[10],-21.9%
NCC1CCC(C(=O)O)CC1 (configuration not stated),Potency,[1],inactive
same,Potency,[2],inactive
same,Potency,[3],inactive
same,Potency,[4],inactive
same,outcome,[5],inactive [at 11.4 µM]
same,outcome,[6],inactive [at 11.4 µM]
same,"activity change, negative = inhibition",[7],2.4% [at 11.4 µM] (inactive)
same,outcome,[8],inactive [at 11.4 µM]
same,Potency,[9],inactive
same,Potency,[10],inactive
CC1=C(/C=C/C(C)=C/C=C/C(C)=C/C=C/C=C(C)/C=C/C=C(C)/C=C/C2=C(C)C[C@@H](O)CC2(C)C)C(C)(C)C[C@H](O)C1,Potency,[1],inactive
same,Potency,[2],inactive
same,Potency,[3],inactive
same,Potency,[4],inactive
same,Potency,[5],inactive
same,outcome,[6],inactive
same,Potency,[7],inactive
same,outcome,[8],inactive
same,Potency,[9],inactive
CO/N=C(\C(=O)N[C@@H]1C(=O)N2C(C(=O)O)=C(COC(C)=O)CS[C@H]12)c1csc(N)n1,outcome,[11],inactive
same,Potency,[1],inactive
same,Potency,[2],inactive
same,Potency,[3],inactive
same,Potency,[4],inactive
same,Potency,[5],inactive
same,outcome,[6],inactive
same,Potency,[7],inactive
same,outcome,[8],inactive
same,Potency,[9],inactive
same,Potency,[10],inactive
C[Se]CC[C@H](N)C(=O)O,Potency,[1],inactive
same,Potency,[2],inactive
same,Potency,[3],inactive
same,Potency,[4],inactive
same,Potency,[5],inactive
same,outcome,[6],inactive [at 26.4 µM]
same,Potency,[7],inactive
same,outcome,[8],inactive
same,Potency,[9],inactive
COc1cc2c(c(OC)c1OC)-c1c(cc3c(c1OC)OCO3)C[C@H](C)[C@@](C)(O)C2,Potency,[1],inactive
same,Potency,[2],inactive
same,Potency,[3],inactive
same,Potency,[4],inactive
same,Potency,[5],inactive
same,outcome,[6],inactive
same,Potency,[7],inactive
same,outcome,[8],inactive
same,Potency,[9],inactive
CCCCCCCCCCCC(=O)OCC(O)CO (configuration not stated),Potency,[1],inactive
same,Potency,[2],inactive
same,Potency,[3],inactive
same,Potency,[4],inactive
same,Potency,[5],inactive
same,outcome,[6],inactive
same,Potency,[7],inactive
same,outcome,[8],inactive
same,Potency,[9],inactive
same,Potency,[10],inactive
same,Potency,[12],inactive
COc1cc(C)c(C=CC(C)=CC=CC(C)=CC(=O)O)c(C)c1C,Potency,[1],inactive
same,Potency,[2],inactive
same,Potency,[3],inactive
same,Potency,[4],inactive
same,Potency,[5],inactive
same,outcome,[6],inactive
same,Potency,[7],inactive
same,outcome,[8],inactive
same,Potency,[9],inactive
same,Potency,[10],inactive
CCCC1O[C@@H]2C[C@H]3[C@@H]4CCC5=CC(=O)C=C[C@]5(C)[C@H]4[C@@H](O)C[C@]3(C)[C@]2(C(=O)CO)O1 (some centres not stated),outcome,[13],inactive
same,outcome,[11],inactive
same,Potency,[1],inactive
same,Potency,[2],inactive
same,Potency,[3],inactive
same,Potency,[4],inactive
same,Potency,[5],inactive
same,outcome,[6],inactive
same,Potency,[7],inactive
same,outcome,[8],inactive
same,Potency,[9],inactive
same,"activity change, negative = inhibition",[10],-23.4%
COC(=O)C[C@](O)(CCCC(C)(C)O)C(=O)O[C@@H]1C(OC)=C[C@]23CCCN2CCc2cc4c(cc2[C@H]13)OCO4,Potency,[14],inactive
same,Potency,[15],89.1 nM (active)
same,"parasite growth, % of DMSO control",[16],70%
same,"parasite growth remaining, % of DMSO control (lower = more inhibition)",[17],85.8%
same,"parasite growth, % of control (lower = inhibition)",[18],67.1%
same,"growth, % of control",[19],76.2%
same,Potency,[1],inactive
same,Potency,[2],inactive
same,Potency,[3],inactive
same,Potency,[4],inactive
same,Potency,[5],3160 nM (active)
same,outcome,[6],inactive
same,Potency,[7],891 nM (active)
same,Potency,[9],inactive
same,Potency,[20],68.1 nM (active)
N[C@@H](CC(=O)O)C(=O)O,outcome,[21],inactive
same,outcome,[13],inactive
same,Potency,[22],inactive
same,outcome,[11],inactive
same,Potency,[1],inactive
same,Potency,[2],inactive
same,Potency,[3],inactive
same,Potency,[4],inactive
same,"activity change, negative = inhibition",[5],-20.9% [at 5.34 µM] (inactive)
same,outcome,[6],inactive [at 5.34 µM]
same,outcome,[7],inactive [at 5.34 µM]
same,"activity change, negative = cytotoxicity",[8],2.41% [at 5.34 µM] (inactive)
same,outcome,[9],inactive [at 5.25 µM]
same,outcome,[10],inactive [at 5.25 µM]
O=C1CCC(C(=O)O)N1 (configuration not stated),Potency,[1],inactive
same,Potency,[2],inactive
same,Potency,[3],inactive
same,Potency,[4],inactive
same,Potency,[5],inactive
same,outcome,[6],inactive
same,Potency,[7],inactive
same,outcome,[8],inactive
same,Potency,[9],inactive
same,"activity change, negative = inhibition",[10],-17.5%
CC(C=CC=C(C)C=CC1=C(C)CCCC1(C)C)=CC=CC=C(C)C=CC=C(C)C=CC1=C(C)CCCC1(C)C,Potency,[1],inactive
same,Potency,[2],inactive
same,Potency,[3],inactive
same,Potency,[4],inactive
same,outcome,[5],inactive [at 0.573 µM]
same,outcome,[6],inactive [at 0.573 µM]
same,outcome,[7],inactive [at 0.573 µM]
same,"activity change, negative = cytotoxicity",[8],0.415% [at 0.573 µM] (inactive)
same,outcome,[9],inactive [at 0.702 µM]
same,"activity change, negative = inhibition",[10],-7.48% [at 0.702 µM]
CC(=O)O[C@H]1CC2(C)[C@@H](C[C@@H](O)[C@H]3[C@@]4(C)CC[C@@H](O)[C@@H](C)[C@@H]4CC[C@@]32C)C1=C(CCC=C(C)C)C(=O)O (some centres not stated),Potency,[22],inactive
same,outcome,[11],inactive
same,Potency,[1],inactive
same,Potency,[2],inactive
same,Potency,[3],inactive
same,Potency,[4],inactive
same,Potency,[5],inactive
same,outcome,[6],inactive
same,Potency,[7],inactive
same,outcome,[8],inactive
same,Potency,[9],inactive
same,"activity change, negative = inhibition",[10],-17.3%
CC(=O)O[C@H]1C[C@@H]2CC[C@H]3[C@H]4C[C@H]([N+]5(C)CCCCC5)[C@@H](OC(C)=O)[C@@]4(C)CC[C@@H]3[C@@]2(C)C[C@H]1[N+]1(C)CCCCC1,"parasite growth, % of DMSO control",[16],73.3%
same,"parasite growth remaining, % of DMSO control (lower = more inhibition)",[17],88%
same,"parasite growth, % of control (lower = inhibition)",[18],58.4%
same,"growth, % of control",[19],72.7%
same,Potency,[1],inactive
same,Potency,[2],inactive
same,Potency,[3],inactive
same,Potency,[4],inactive
same,Potency,[5],inactive
same,outcome,[6],inactive
same,Potency,[7],inactive
same,outcome,[8],inactive
same,Potency,[9],inactive
same,Potency,[10],inactive
same,"activity change, negative = inhibition",[10],-10.4%
